# From PubChem
# Rows were chosen to be rich in hits. Some 11% of all compounds tested hit in one or more screens of this group.
# IMPase Li inh: membrane-permeable IMPase blocker, potentiated with lithium; CHO-M1 cells, IP1 TR-FRET (IP-One), carbachol + lithium; Potency, µM (titrated, usually from 59.4 µM), for inactives: top-dose activity, negative = IMPase inhibition, hits mostly inhibitors; 210,000 compounds, 0.35% hits;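 also: IP1 builds up when IMPase is blocked and the TR-FRET signal falls; potency is read from the fitted curve at half-maximal effect; plate controls were basal vehicle for no effect and high inhibitor control for full effect; nearly all actives have a fitted effect of over 50% in size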
#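 Concentration–response in CHO-M1 cells, lithium-potentiated; 30 min at 37C. IP1 detected by competitive TR-FRET after 10 min lysis at RT. Hill-fitted AC50.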
# HPGD block: inhibitors of human 15-hydroxyprostaglandin dehydrogenase (HPGD) | P15428 | purified HPGD, NADH fluorescence kinetic, PGE2 substrate | Potency, µM, inactives show at the top dose activity change, negative = inhibition, actives largely listed as inhibitors | 150,000 compounds, 4.3% hits | AID 894; active = well fitted inhibition curve with a large enough effect, not every such curve was filed as active; inconclusive = small, poorly fitted or top-dose-only effect, or another doubt; inactive = no such curve, though single readings can be large or run the other way; also: potency is read from the fitted curve at half-maximal effect
# Target sequence (P15428 whole entry, looked up): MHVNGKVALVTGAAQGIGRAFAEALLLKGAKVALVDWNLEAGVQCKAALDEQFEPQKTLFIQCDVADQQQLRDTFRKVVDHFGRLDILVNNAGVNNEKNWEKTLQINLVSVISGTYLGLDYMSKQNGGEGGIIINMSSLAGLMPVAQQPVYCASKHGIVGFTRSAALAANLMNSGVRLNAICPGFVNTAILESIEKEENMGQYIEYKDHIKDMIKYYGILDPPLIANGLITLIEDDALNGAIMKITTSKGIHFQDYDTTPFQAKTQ
#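 NADH formation kinetics: reaction with 30 uM PGE2 and 1 mM NAD+ (final), 20 nM enzyme, Tris-HCl pH 8 with Tween 20, after 15 min compound preincubation at room temperature. Fluorescence change, last versus first of five reads.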
# PNC assembly inh: blocks assembly of the perinucleolar compartment; PC3M PTB-GFP, PNC prevalence imaging, 16 h; stronger effect = lower value; 140,000 compounds, 3.1% hits; activity change (PNC), negative = inhibition, % at 10 µM;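 active = readout at or below -70, meaning at least 70% loss of cells showing the perinucleolar compartment, a nuclear body marking cancer cells; inconclusive = readout between -30 and a set limit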;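 also: plate controls were DMSO wells for no effect and camptothecin positive control wells for full effect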
#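 Compounds are pinned in duplicate onto adhered PC3M cells stably expressing GFP-tagged PTB and incubated 16 h at 37 C. Cells are then fixed, nuclei stained with Hoechst, and PNC-positive cells counted.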
# ALOX12 inhib: 12-hLO (ALOX12) enzyme inhibition | P18054 | purified 12-hLO, xylenol orange hydroperoxide absorbance | Potency, µM (titrated, usually from 57.1 µM), without a hit: at the top dose activity change, negative = inhibition, most hits filed as inhibitors | 150,000 compounds, 0.12% hits | AID 1452; also: potency is read from the fitted curve at half-maximal effect; nearly all actives have a fitted effect of over 55% in size
#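 Hydroperoxide formation by human 12-lipoxygenase from 40 uM arachidonic acid was followed colorimetrically via ferric-xylenol orange complex, using the 573/405 nm absorbance ratio. Enzyme concentration was 150 nM, with 30 min reaction at room temperature.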
# ALDH1A1 inh: inhibitors of human aldehyde dehydrogenase 1A1; P00352; Purified ALDH1A1, NADH fluorescence, propionaldehyde substrate; Potency, µM (doses to about 75.3 µM), for inactives: at the highest dose activity, negative = inhibition, most hits filed as inhibitors; 220,000 compounds, 7.3% hits; active = well fitted inhibition curve with a large enough effect, not every such curve was filed as active; inconclusive = small, poorly fitted or top-dose-only effect, or another doubt; inactive = no such curve, though single readings can be large or run the other way;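 also: potency is read from the fitted curve at half-maximal effect; plate controls were no enzyme wells and a reference inhibitor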
# IMPase cell inh: membrane-permeable compound that blocks inositol monophosphatase | 120,000 tested, under 10 active | AID 901 | P97697 | CHO-M1 cells, IP1 accumulation, HTRF TR-FRET ratio | inhibition (IP1 accumulation), % at 46.1 µM; active = well fitted curve in the direction sought with a large enough effect in the signal ratio, not every such curve was filed as active; inconclusive = small, poorly fitted or top-dose-only effect, or a change in a side signal; inactive = no such curve, though single readings can be large or run the other way; the % refers to the signal ratio;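 also: cells stimulated with carbachol in lithium chloride buffer; plate controls were DMSO basal wells for no effect and reference inhibitor wells for full effect; higher means more IMPase inhibition seen as more IP1 and lower FRET ratio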
# Target sequence (P97697 whole entry, looked up): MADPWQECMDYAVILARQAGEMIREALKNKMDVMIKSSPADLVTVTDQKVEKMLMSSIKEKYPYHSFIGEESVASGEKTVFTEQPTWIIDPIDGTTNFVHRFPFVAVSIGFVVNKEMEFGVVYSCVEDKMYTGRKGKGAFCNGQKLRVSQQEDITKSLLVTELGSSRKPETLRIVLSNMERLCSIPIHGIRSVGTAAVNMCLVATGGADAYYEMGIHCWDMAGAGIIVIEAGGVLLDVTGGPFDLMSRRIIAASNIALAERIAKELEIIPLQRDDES
#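 CHO-M1 cells (CHO stably expressing M1 receptor), compound up to 46 uM final, stimulated with carbachol (50 uM as added) in buffer with 50mM LiCl, pH 7.4, 30 min at 37C. Cytosolic IP1 read by TR-FRET; AC50 from Hill fits.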
# Active calls of the source: *; ? = inconclusive; . = not tested or not shown; [ ] = another dose, or the depositor's remark. Unless noted, calls follow the shape of the dose curve; as a rule, active = well fitted curve in the direction sought with a large enough effect; inconclusive = small, poorly fitted or top-dose-only effect, or another doubt; inactive = no such curve, though single readings can be large; an effect the other way counts as inactive or inconclusive. Unless noted, % is scaled to controls: 0 for no effect and ±100 for the full control effect.
SMILES,IMPase Li inh,HPGD block,PNC assembly inh,ALOX12 inhib,ALDH1A1 inh,IMPase cell inh
Nc1c(C(=O)N2CCOCC2)sc(=S)n1-c1ccccc1,17%[38.3 µM],11µM*,40,1%,8.9µM*,0
O=S(=O)(c1c(Cl)sc(Cl)c1Br)N1CCCC1,.,.,.,.,14µM*,.
N#C/C(=N\Nc1ccc(S(=O)(=O)N2CCOCC2)cc1)C(N)=S,.,.,.,.,3.2µM*,.
O=C(CSc1nnc(-c2ccncc2)n1CC1CCCO1)NCc1ccccc1 (stereo unspecified),-4%[38.3 µM],2%,-18,1%,-1%,?
O=C(Cn1ccnc1[N+](=O)[O-])NCCO,-1%,-11%,.,7%,0%,-6[20.6 µM]
COC(=O)c1cc(NC(=O)CN(c2ccc(OC)cc2)S(=O)(=O)c2ccc(F)cc2)ccc1Cl,15%,-6%,-119*,2%,12%,-1
Cc1ccc(C(c2c(O)nc3n(c2=O)CCS3)c2c(O)nc3n(c2=O)CCS3)cc1,-5%,-16%,-81*,-8%,?,.
CC[C@]1(c2ccccc2)NC(=O)N(C)C1=O,3%,2%,.,-2%[25.6 µM],5%[20.9 µM],-8[20.6 µM]
Cc1ccc(S(=O)(=O)NCCSc2ncccn2)cc1,19%,.,.,.,14%,.
COc1ccccc1N1CCN(/N=C/c2c(C)nn(-c3ccccc3)c2C)CC1,7%,-4%,-84*,-2%,-8%,5
COc1ncc2nc(C)c(=O)n(Cc3ccc(F)cc3)c2n1,4%,.,.,.,-1%,.
Clc1ccccc1-c1nc(NCc2cccs2)c2ccccc2n1,11%,.,.,.,?,.
COC(=O)C(C)N(C(=O)c1cccc2ccccc12)c1c(C)cccc1C (stereo unspecified),32%[38.3 µM],2%,43,-6%,5%,11
COc1ccc(/C=C2\CCOC2=O)cc1,-2%[38.3 µM],-16%,?,4%,-4%,3
O=C(CSc1nnc(-c2ccccc2)c(-c2ccccc2)n1)NC1CCS(=O)(=O)C1 (stereo unspecified),6%,.,.,.,-2%,.
CCOc1ccc(CCNC(=O)C2=C(C)C(=O)OC23CCC(C)CC3)cc1 (stereo unspecified),8%,-14%,83,-1%,-1%,.
Oc1ccc(N2CCN(C(=S)NCCc3ccccc3)CC2)cc1,4%[38.3 µM],-13%,1,-10%,11µM*,7
C[C@@H](NCc1cc(Br)cc2[nH]c(=O)c(=O)[nH]c12)P(=O)(O)O,-8%,-3%,.,1%,1%,-16
O=C(NCCc1ccccc1)c1ccncc1,-5%[38.3 µM],-6%,-29,-8%,10%,5
NC(=O)c1snnc1-c1ccccc1,.,.,.,.,6%,.
CCCCNC(=O)Cc1c(O)c2ccccc2[nH]c1=O,30%[38.3 µM],-25%,-112*,8%,?,6
CC(C)(C)n1cnc(C(N)=O)c1N,6%,1%,-8,-3%,10µM*,.
O=C(O)c1cnc(-c2ccccc2)nc1Sc1ccc(Cl)cc1Cl,-4%[38.3 µM],-18%,14,1%,-15%,-7
CSc1nc(N)n2nc(-c3ccccc3)cc2n1,.,.,.,.,4%,.
CCOC(=O)N1CCC(NC(=O)CS(=O)(=O)Cc2nc(-c3cccc(OC)c3)oc2C)CC1,-8%[38.3 µM],-1%,42,-5%,3%,3
SMILES,IMPase Li inh,HPGD block,PNC assembly inh,ALOX12 inhib,ALDH1A1 inh,IMPase cell inh
Cc1ccc(/C(=N/Nc2nc3ccccc3s2)C2=C(O)c3ccccc3C2=O)cc1,0%,.,.,.,-2%,.
Cc1ccc(-c2ccc(SCC(=O)N3CCCc4ccccc43)nn2)cc1,11%,-11%,38,-2%,?,-1
O=C(Nc1cccc(F)c1)N1CC2(CCN(C(=O)c3ccncc3)CC2)C1,19%,-22%,.,7%,-9%,.
COc1ccc(/C=N/N2CCOCC2)cc1COc1ccc(F)cc1,10%,.,.,.,-26%,.
CCCOc1ccc(C(=O)CCNc2cccc(Cl)c2)cc1,0%,.,.,.,7.9µM*,.
Cc1ccc(Sc2c(C)nn(C(=O)COc3ccc(F)cc3)c2C)cc1,.,.,.,.,.,10
O=C(O)c1c(C(=O)O)c2ccccc2[nH]c1=O,-11%,-19%,.,.,-5%,.
Cc1ccc(CNC(=O)CS(=O)Cc2nc(-c3cccs3)oc2C)cc1 (stereo unspecified),-12%[38.3 µM],28µM*,-18,-8%,?,0
Cc1ccc(N/N=C(\Cc2nc3ccccc3[nH]2)c2ccccc2)cc1,8%,?,0,-1%,10µM*,1
CCN(CC)CCCCn1c(-c2ccccc2)nc2c(NC3CCCCC3)nc(C)nc21,10%,?,.,-5%,?,.
COC(=O)c1ccc(CSc2cc(C)c3cc(C)cc(C)c3n2)o1,21%,.,.,.,13µM*,.
COc1cccc(C(=O)NC(=S)Nc2nnn(C)n2)c1,12%,?,-7,-8%,22µM*,.
Cc1ccc(CN2C(=O)C3CCCN3c3ccc(S(=O)(=O)N4CCOCC4)cc32)cc1 (stereo unspecified),-6%[38.3 µM],-12%,5,-29%,14µM*,?
CN(C)c1ccc(/C=C/c2ccc3c4ccccc4ccc3[n+]2-c2ccccc2)cc1,117%,.,.,.,13µM*,.
O=C(Cn1nc(C(F)(F)F)c2c1CCCC2)Nc1ccc(F)c(Cl)c1,.,.,.,.,.,15
CNC(=O)[C@H](C)/C=C(\c1cccnc1)C(NC(=O)OCc1ccccc1)c1ccc(C(=O)OC)cc1 (stereo partly specified),-8%,-15%,.,1%,1%,.
COCc1cc(O)c(O)c(O)c1-c1c(COC)cc(O)c(O)c1O,-20%,.,.,.,?,.
CS(=O)(=O)N1CCCC(C(=O)NCc2ccccn2)C1 (stereo unspecified),-3%[38.3 µM],-2%,-110*,2%,-13%,-5
O=C1CC(Cc2ccccc2)C(=O)N1CCCn1ccnc1 (stereo unspecified),6%,0%,?,-1%,16µM*,1
CC(C)c1ccc(/C=C/C(=O)NC2CCCCC2)cc1,11%,-20%,36,-3%,-12%,.
CCc1ccc(NC(=O)c2cc(C(C)C)on2)cc1,14%[38.3 µM],-24%,11,4%,?,15
N#CNC(=Nc1cccc(F)c1)SCc1cccc(F)c1,6%,-1%,-16,1%,6%,.
COc1ccc(C(=O)NNC(=O)C(C)NC(=O)c2ccccc2NC(=O)c2ccco2)cc1 (stereo unspecified),-5%,-15%,-93*,6%,2%,4
CN1CC(c2ccccc2Cl)C2(COc3ccccc3C2=O)C12C(=O)Nc1ccccc12 (stereo unspecified),24%[38.3 µM],?,?,-7%,1.4µM*,-3
CCc1ccc(C(=O)c2cnc3ccc(OC)cc3c2N2CCN(CC)CC2)cc1,9%,.,.,.,18µM*,.
CC1CCN(C(=S)c2ccc([N+](=O)[O-])cc2)CC1,4%,22µM*,-8,-5%,?,-3
